The text below walks through data of PubChem BioAssay (NCATS).

Molecules are shown by their SMILES. Several values for one entry are separate records, joined by “and”; a condition that tells them apart may be missing. Equal values may be shown once. Records with an inconclusive call do not appear. Activity calls are given as the source filed them. Unless noted, calls come from the whole dose curve; as a rule, active = well fitted curve in the direction sought with a large enough effect; inconclusive = small, poorly fitted or top-dose-only effect, or another doubt; inactive = no such curve, though single readings can be large; an effect the other way counts as inactive or inconclusive.

Experiment [1] addresses Mitogen-activated protein kinase 10 (Mus musculus) (UniProt Q61831). Put plainly: JNK3 AlphaScreen Assay (AID 530; active = well fitted curve in either direction with a large enough effect, not every such curve was filed as active;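 note: kinase came from lysate of stimulated human HepG2 cells; signal reports phosphorylation of biotinylated GST-cJun 1-79 at Ser73 with 10 µM ATP; % is set by controls: 0 for no effect and ±100 for the full control effect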). In outline: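 Kinase buffer: 20 mM Tris-HCl pH 7.6, 10 mM MgCl2, 1 mM DTT, 0.1 mM Na3VO4, 0.01% Tween-20; ATP 10 uM. Substrate biotin-GST-cJun(1-79), enzyme from activated HepG2 lysates. Detection by Ser73 phospho-antibody AlphaScreen.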
In general terms: Bead proximity is the source of the signal in Alpha formats.

Experiment [2] can be described thus: Cell Viability - N2a (AID 540).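 Note: cells exposed to compound for 40 h at 37 °C; plate controls were DMSO alone for no effect and tamoxifen control for full effect; nearly all actives have a fitted effect of over 45% in size.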 Conditions: N2a mouse neuroblastoma cell viability; activity change, negative = cytotoxicity: at 92.2 µM (top of the series). A digest of the protocol:
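N2a mouse neuroblastoma, 1500 cells/well, 5 hr settle; compound 40 hr, 37 °C; CellTiter-Glo 20 min RT; luminescence; Hill-fit AC50.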

A short description of experiment [3]: Cell Viability - HUV-EC-C (AID 542).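 Note: cells exposed to compound for 40 hours; % is set by controls: 0 for no effect and ±100 for the full control effect; nearly all actives have a fitted effect of over 35% in size.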 A digest of the protocol:
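Luminescent ATP read-out (CellTiter-Glo, 20 min room temperature) after 40 hr compound treatment of HUV-EC-C cells at 37 °C. Concentration-response data fitted with the standard Hill equation to give AC50; tamoxifen and doxorubicin served as positive controls.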

A short description of experiment [4]: Cell Viability - Renal Proximal Tubule (AID 545).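 Note: cells exposed to compound for 40 hours; 0% = DMSO only and -100% = 100 µM tamoxifen; nearly all actives have a fitted effect of over 40% in size.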 A digest of the protocol:
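Primary rat renal proximal tubule cells (1000/well) were treated with compounds for 40 hr at 37 °C in complete medium. Intracellular ATP was measured by CellTiter-Glo luminescence, and AC50 values came from Hill-equation fits of concentration-response data.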

The nature of experiment [5]: Cell Viability - Mesenchymal (AID 546).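 Note: cells exposed to compound for 40 hours before reading; 0% = DMSO only and -100% = 100 µM tamoxifen.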 A digest of the protocol: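 CellTiter-Glo luminescence (intracellular ATP, 20 min room temperature) after 40 hr compound exposure at 37 °C of 1000 glomerulus-derived human kidney mesenchymal cells/well; AC50 values obtained by fitting qHTS concentration-response data to the Hill equation.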
The nature of experiment [6]: Cellular Toxicity (caspase-3) Mesangial (AID 660).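 Note: combined caspase 3 and 7 activity read by Caspase-Glo luminescence; cells exposed to compound for 16 h before the caspase read.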 In outline: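 Luminescent Caspase-Glo 3/7 readout (aminoluciferin substrate cleavage, 20 min RT) after 16 h compound exposure at 37 °C of normal human mesangial cells. Signal increase normalized between DMSO basal and 100 uM tamoxifen; Hill-equation AC50.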
Experiment [7] in a line: Cellular Toxicity (caspase-3) Renal Proximal Tubule (AID 667).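 Note: cells exposed to compound for 16 hours at 37 °C before detection; 0% = DMSO basal and 100% = 10 µM staurosporine.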 In outline: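 Primary rat proximal tubule cells, 1000/well, 5 h plating at 37 °C, then compound 16 h at 37 °C. Caspase-Glo 3/7 reagent, 1 h RT, luminescence. Normalized to DMSO (basal) and 10 uM staurosporine (100%); Hill-fit AC50.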
For experiment [8], the target named is Cytochrome P450 3A4 (Homo sapiens) (UniProt P08684). As to the kind of experiment: qHTS Assay for Inhibitors and Substrates of Cytochrome P450 3A4 (AID 884). Note: nearly all actives have a fitted effect of over 50% in size. Note: potency is the fitted concentration of half-maximal effect. In outline:
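Luminescent readout of luciferin produced by CYP3A4 (20 nM) dealkylation of Luciferin-PPXE, 25 uM (its KM). NADPH-driven reaction ran 60 min at RT after 10 min compound preincubation; data scaled to 57 uM ketoconazole as 100% inhibition.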
Background: qHTS replaces the single test concentration by a dilution series.

Experiment [9] is described as follows: MultiTox-Fluor Cytotoxicity Assay - LYMP1-001 - Live Cells (AID 947).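 Note: 0% = DMSO only and full inhibition = tetraoctylammonium bromide control.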
The nature of experiment [10]: Cell Viability - LYMP2-005 (AID 967).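 Note: plate controls were DMSO only for no effect and 92 µM tetraoctylammonium bromide control for full effect.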 A digest of the protocol: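 CellTiter-Glo luminescence (cellular ATP) read-out; LYMP2-005 lymphoblastoid cells, 2500/well, 5 h pre-incubation, then 24 h compound exposure at 37 C in complete medium. Tetraoctylammonium bromide positive control; AC50 by standard Hill fit.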
Experiment [11] in a line: Cell Viability - LYMP2-010 (AID 981).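 Note: cells exposed to compound for 24 hours at 37 °C; % is set by controls: 0 for no effect and ±100 for the full control effect; nearly all actives have a fitted effect of over 55% in size.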 A digest of the protocol:
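qHTS cytotoxicity, 1536-well: 2500 cells/well, 5 hr settle, 24 hr compound at 37 C, CellTiter-Glo 30 min RT, luminescence read. Decrease in ATP = toxicity; AC50 via standard Hill equation. Positive control tetraoctylammonium bromide.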

Experiment [12] can be described thus: Cell Viability - LYMP2-024 (AID 988).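 Note: plate controls were DMSO only for no effect and 92 µM tetraoctylammonium bromide for full effect; nearly all actives have a fitted effect of over 60% in size.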 A digest of the protocol: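 ATP-based luminescence (CellTiter-Glo, 30 min RT) after 24 h compound exposure at 37 C of 2500 lymphoblastoid cells/well; decrease in ATP taken as cytotoxicity. qHTS concentration-response fitted to standard Hill equation for AC50.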
For experiment [13], the target named is Vitamin D3 receptor (Homo sapiens) (UniProt P11473). As to the kind of experiment: qHTS assay for small molecule antagonists of vitamin D receptor signaling (AID 588541; calls by dose curve;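 note: receptor activated by calcitriol during compound treatment; % is set by controls: 0 for no effect and ±100 for the full control effect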). In outline:
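Antagonist-mode beta-lactamase reporter assay: HEK293T VDR-UAS-bla cells were exposed to titrated compound alongside 1-alpha,25-dihydroxyvitamin D3 at 3 nM final for 16 h. Values were normalized to the 50 nM agonist control and DMSO basal, with IC50 and efficacy from Hill equation fits.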

Experiment [14] is described as follows: qHTS assay for small molecule antagonists of retinoid X receptor alpha signaling (AID 588546).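 Note: cells stimulated with 9-cis-retinoic acid as agonist; % is set by controls: 0 for no effect and ±100 for the full control effect.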 Conditions: HEK293T RXRa-UAS-bla, beta-lactamase ratio, antagonist mode; measured here: W530 green channel, cytotoxicity proxy. In outline:
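Beta-lactamase reporter inhibition, read as CCF4 fluorescence ratio (ex 405, em 460/530 nm) after 2 h at RT. HEK293T UAS-bla cells, 2500/well, were stimulated with 9-cis-RA at 500 or 100 nM final alongside test compound for 18 h at 37 C.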

In experiment [15] the target is Voltage-gated inwardly rectifying potassium channel KCNH2 (Homo sapiens) (UniProt Q12809). As to the kind of experiment: qHTS Assay for Small Molecule Inhibitors of the Human hERG Channel Activity (AID 588834).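 Note: top concentration of the series differs between compounds; % is set by controls: 0 for no effect and ±100 for the full control effect; lower thallium flux fluorescence means stronger hERG block; nearly all actives have a fitted effect of over 50% in size.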 A digest of the protocol:
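In hERG-transduced U2OS cells, dye-loaded for 1 hr at room temperature in dark, test compounds incubated 10 min at 37 °C before thallium stimulation. AC50 values derived by Hill modelling of concentration-response.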

Experiment [16] in a line: qHTS assay for small molecule disruptors of the mitochondrial membrane potential - 1 hr assay (AID 651754; calls by dose curve; note: % is set by controls: 0 for no effect and ±100 for the full control effect; nearly all actives have a fitted effect of over 35% in size). A digest of the protocol: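 Read-out: dye fluorescence at 490 nm ex/535 nm em (monomers) and 540 nm ex/590 nm em (aggregates) in HepG2 cells. Compound exposure 1 hr at 37C, followed by 30 min dye loading.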
The nature of experiment [17]: qHTS assay for small molecule activators of the human pregnane X receptor (PXR) signaling pathway (AID 720659; call rule not given here; note: 0% is about no effect).
Experiment [18] can be described thus: Cell Viability - LYMP2-016 (AID 984).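 Note: cells exposed to compound for 24 hours at 37 °C; % is set by controls: 0 for no effect and ±100 for the full control effect; nearly all actives have a fitted effect of over 55% in size.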 A digest of the protocol:
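Human lymphoblastoid cells (LYMP2-016), 2500/well in complete medium, preincubated 5 hr at 37 C, then compound-treated 24 hr at 37 C. Intracellular ATP read by CellTiter-Glo luminescence after 30 min at room temperature; AC50 from Hill-equation concentration-response fits.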

A short description of experiment [19]: qHTS assay for cell viability of HEK293 cells (AID 743288). Note: % is set by controls: 0 for no effect and ±100 for the full control effect; nearly all actives have a fitted effect of over 50% in size. Conditions: ATP luminescence (CellTiter-Glo), 18 h, stronger effect = lower value. In outline:
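After 18 h compound exposure at 37 C, parental HEK293 cells (2,000/well) are lysed with CellTiter-Glo and luminescence is read following 30 min at room temperature.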

Experiment [20] concerns the target Nuclear receptor subfamily 1 group I member 2 (Rattus norvegicus) (UniProt Q9R1A7). As to the kind of experiment: qHTS assay for small molecule activators of the rat pregnane X receptor (rPXR) signaling pathway (AID 651751; call rule not given here; note: 0% is about no effect). Conditions: rPXR reporter cells, luciferase (One-Glo), 24 h.

Chain of Nuclear receptor subfamily 1 group I member 2 (Rattus norvegicus) (Q9R1A7 whole entry, looked up): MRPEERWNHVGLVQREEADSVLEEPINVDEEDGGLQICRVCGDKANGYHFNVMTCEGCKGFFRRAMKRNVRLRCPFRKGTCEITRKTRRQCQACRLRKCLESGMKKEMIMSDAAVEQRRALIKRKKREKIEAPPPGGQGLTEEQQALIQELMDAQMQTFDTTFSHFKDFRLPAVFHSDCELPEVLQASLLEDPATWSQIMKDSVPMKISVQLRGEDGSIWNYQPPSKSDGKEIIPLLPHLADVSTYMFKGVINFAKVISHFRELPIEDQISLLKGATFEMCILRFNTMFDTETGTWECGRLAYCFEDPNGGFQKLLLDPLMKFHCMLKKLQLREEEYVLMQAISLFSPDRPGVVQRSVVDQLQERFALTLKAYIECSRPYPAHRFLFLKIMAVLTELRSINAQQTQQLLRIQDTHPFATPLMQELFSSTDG
Chain of Vitamin D3 receptor (Homo sapiens) (P11473 whole entry, looked up): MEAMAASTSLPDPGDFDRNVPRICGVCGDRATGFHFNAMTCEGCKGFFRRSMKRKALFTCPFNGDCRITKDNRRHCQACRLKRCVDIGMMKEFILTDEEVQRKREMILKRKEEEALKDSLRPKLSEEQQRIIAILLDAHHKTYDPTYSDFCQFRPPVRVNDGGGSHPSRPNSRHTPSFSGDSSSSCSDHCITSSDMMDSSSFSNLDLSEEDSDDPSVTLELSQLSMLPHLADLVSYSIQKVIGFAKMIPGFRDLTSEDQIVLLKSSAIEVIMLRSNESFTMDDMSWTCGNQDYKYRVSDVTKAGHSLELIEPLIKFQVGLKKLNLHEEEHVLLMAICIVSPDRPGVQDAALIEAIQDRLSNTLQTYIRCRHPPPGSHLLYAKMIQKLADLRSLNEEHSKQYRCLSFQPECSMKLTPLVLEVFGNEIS
Chain of Cytochrome P450 3A4 (Homo sapiens) (P08684 whole entry, looked up): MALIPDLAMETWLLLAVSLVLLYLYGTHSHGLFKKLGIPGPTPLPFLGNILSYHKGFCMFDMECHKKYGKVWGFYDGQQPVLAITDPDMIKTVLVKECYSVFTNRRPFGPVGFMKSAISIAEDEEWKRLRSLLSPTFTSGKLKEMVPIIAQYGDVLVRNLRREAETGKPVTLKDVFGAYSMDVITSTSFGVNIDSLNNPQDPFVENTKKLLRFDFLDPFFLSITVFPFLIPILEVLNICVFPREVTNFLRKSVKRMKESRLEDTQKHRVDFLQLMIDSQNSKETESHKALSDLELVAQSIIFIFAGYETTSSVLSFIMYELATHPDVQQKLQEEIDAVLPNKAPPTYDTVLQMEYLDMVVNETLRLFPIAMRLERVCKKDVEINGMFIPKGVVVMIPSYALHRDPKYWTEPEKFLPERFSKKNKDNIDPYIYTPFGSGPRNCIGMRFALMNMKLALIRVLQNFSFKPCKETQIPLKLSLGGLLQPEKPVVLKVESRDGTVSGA
Chain of Voltage-gated inwardly rectifying potassium channel KCNH2 (Homo sapiens) (Q12809 whole entry, looked up): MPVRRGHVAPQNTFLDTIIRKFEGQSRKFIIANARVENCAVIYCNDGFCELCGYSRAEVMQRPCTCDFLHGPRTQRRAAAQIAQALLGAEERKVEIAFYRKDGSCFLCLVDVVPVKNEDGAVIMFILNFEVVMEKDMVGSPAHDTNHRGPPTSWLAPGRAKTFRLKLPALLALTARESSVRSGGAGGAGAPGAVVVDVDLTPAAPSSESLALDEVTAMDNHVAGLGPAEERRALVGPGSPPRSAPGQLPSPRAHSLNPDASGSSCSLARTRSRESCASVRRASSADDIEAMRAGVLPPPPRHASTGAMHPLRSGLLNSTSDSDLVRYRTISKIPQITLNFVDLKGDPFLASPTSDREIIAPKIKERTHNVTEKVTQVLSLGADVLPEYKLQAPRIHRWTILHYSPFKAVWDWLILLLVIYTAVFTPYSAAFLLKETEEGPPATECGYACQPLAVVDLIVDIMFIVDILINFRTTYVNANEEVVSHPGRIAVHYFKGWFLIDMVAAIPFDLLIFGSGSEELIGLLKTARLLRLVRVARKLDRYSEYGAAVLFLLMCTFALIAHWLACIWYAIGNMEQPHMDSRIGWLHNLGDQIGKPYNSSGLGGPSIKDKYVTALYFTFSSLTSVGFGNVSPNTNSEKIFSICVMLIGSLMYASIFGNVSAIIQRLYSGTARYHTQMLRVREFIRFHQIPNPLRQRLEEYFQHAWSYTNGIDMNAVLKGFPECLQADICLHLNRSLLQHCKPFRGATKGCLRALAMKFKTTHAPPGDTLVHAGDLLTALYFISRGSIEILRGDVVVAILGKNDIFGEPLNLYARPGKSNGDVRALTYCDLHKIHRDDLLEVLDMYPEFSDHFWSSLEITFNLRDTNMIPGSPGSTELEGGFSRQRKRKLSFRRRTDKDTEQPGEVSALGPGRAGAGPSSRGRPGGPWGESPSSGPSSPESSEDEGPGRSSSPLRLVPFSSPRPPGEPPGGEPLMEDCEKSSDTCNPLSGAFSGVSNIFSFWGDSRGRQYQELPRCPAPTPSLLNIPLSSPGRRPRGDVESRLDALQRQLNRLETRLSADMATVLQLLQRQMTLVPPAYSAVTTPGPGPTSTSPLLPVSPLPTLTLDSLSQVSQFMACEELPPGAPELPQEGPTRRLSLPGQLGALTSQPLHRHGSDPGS

For the molecule `FC(Cl)(Cl)Cl`, the Potency result in experiment [1], in experiment [2], in [3], in experiment [5], in [8] and in experiment [10] was “inactive” throughout. In addition, the Potency entry in experiment [11], in experiment [12], in experiment [15] and in experiment [16] was “inactive” each time. The molecule was classed as inactive in experiment [4], in experiment [6], in experiment [7], in experiment [9], in experiment [13] and in experiment [17]. Also, in experiment [14], the max response was -8.6%.

On to `S=C1NCCN1`, for which the Potency entry in experiment [1], in [2], in [3], in experiment [5], in [8] and in experiment [10] was “inactive” each time. Moreover, the Potency entry in experiment [11], in experiment [18] and in [15] was “inactive” throughout. The molecule was classed as inactive in experiment [4], in [6], in experiment [7], in experiment [13] and in experiment [17]. Further, the max response in [14] is -7.1% and 12.2%; in [19], 4.6% (inactive) and 3.06% (inactive); in [20], 6.01% (inactive) and -10.7% (inactive).

On to `CCOC(=O)CBr`, for which the Potency entry in experiment [1], in [2], in experiment [3], in [5], in experiment [8] and in [10] was “inactive” in each case. For the same molecule, the Potency result in experiment [11], in experiment [12], in experiment [15] and in [16] was “inactive” each time. Further, the molecule was classed as inactive in [4], in experiment [6], in experiment [7], in experiment [9], in experiment [13] and in experiment [17]. Moreover, the max response in experiment [14] is -3.97%; in experiment [19] it was -5.15% (inactive); in experiment [20], 2.21% (inactive).

Take `CC(C)OC(=O)Cc1ccccc1`: the Potency entry in [1], in experiment [2], in experiment [3], in [5], in experiment [8] and in experiment [10] was “inactive” each time. In addition, the Potency result in experiment [11], in experiment [18], in experiment [12], in [15] and in experiment [16] was “inactive” each time. The result in [4], in experiment [7], in experiment [9], in experiment [13] and in experiment [17] was inactive. In addition, the max response was -2.88% in experiment [14], -4.3% (inactive) in experiment [19] and 1.04% (inactive) in [20].

As to `Nc1cc(Cl)cc(Cl)c1`, the Potency result in experiment [1], in experiment [2], in experiment [3], in experiment [5], in [10] and in [11] was “inactive” in each case. Also, the Potency entry in [18], in experiment [12], in experiment [15] and in experiment [16] was “inactive” throughout. Further, the molecule was classed as inactive in [4], in experiment [6], in [7], in experiment [9], in experiment [13] and in experiment [17]. The max response was -5.15% in experiment [14], 5.59% (inactive) in experiment [19] and -0.532% (inactive) in [20].

Regarding `CCC#N`, the Potency result in experiment [1], in [2], in experiment [3], in experiment [5], in experiment [8] and in experiment [10] was “inactive” each time. The Potency entry in experiment [18], in experiment [12] and in experiment [15] was “inactive” throughout. For the same molecule, the result in [4], in [6], in experiment [7], in [9], in experiment [13] and in experiment [17] was inactive. The max response in [14] is 15.9%; in experiment [19], -7.94% (inactive); in [20], -2.01% (inactive).

As for `Nc1ccc(Cc2ccc(N)cc2)cc1`, the Potency result in experiment [1], in experiment [2], in experiment [3], in [5], in [10] and in [18] was “inactive” throughout. The Potency entry in experiment [12], in [15] and in experiment [16] was “inactive” in each case. Also, the call in [4], in [6], in [7], in experiment [9], in experiment [13] and in experiment [17] was inactive. For the same molecule, the Potency in [8] was 25.1 µM (active). In addition, the max response was -3.16% and 6.7% in experiment [14]; 9.53% (inactive) and -1.85% (inactive) in experiment [19]; 4.75% (inactive) and 4.67% (inactive) in [20].

With `CCBr`, the Potency result in [1], in [2], in experiment [3], in [5], in experiment [8] and in experiment [10] was “inactive” each time. Besides, the Potency entry in [11], in experiment [18], in experiment [12], in [15] and in experiment [16] was “inactive” each time. In addition, the result in experiment [4], in experiment [6], in experiment [13] and in experiment [17] was inactive. The values for the max response in experiment [14] and in experiment [20] were -5.59% and 4.52% (inactive), respectively.
